# In publication PMC4081100, “A DNA-binding-site landscape and regulatory network analysis for NAC transcription factors in Arabidopsis thaliana”:
# Columns and labels:
# Test in all cases: universal protein binding microarray (PBM); transcription factors of Arabidopsis thaliana; high values mean tight binding
# [1] = target: T1, GST-ANAC092(1-176) (Arabidopsis thaliana, UniProt Q9FKA0 1-176); settings: protein: recombinant; tags: GST; chain copies: 2; dsDNA, one strand shown
# T1 sequence: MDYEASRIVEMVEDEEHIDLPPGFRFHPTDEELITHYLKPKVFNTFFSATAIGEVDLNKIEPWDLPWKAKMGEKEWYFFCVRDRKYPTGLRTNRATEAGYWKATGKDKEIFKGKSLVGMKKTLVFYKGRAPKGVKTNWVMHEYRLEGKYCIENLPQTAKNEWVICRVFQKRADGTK
# Outline: (§1)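 GST-tagged NAC-domain, full-length or DNA-binding-domain proteins were induced in cells, with zinc acetate added for zinc-finger proteins. They were purified on glutathione–Sepharose 4B and quantified by A280 or anti-GST western blot. Each was applied at 200 to 500 nM final, in duplicate, to custom all-10-mer Agilent 4 × 180K arrays made double-stranded by primer extension, with gapped and ungapped 8-mers scored. Binding is the normalised enrichment score (E-score).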
# [2] = target: T2, GST-ANAC019 NAC domain (Arabidopsis thaliana, UniProt Q9C932 14-162); settings: protein: recombinant; tags: GST; chain copies: 2; dsDNA, one strand shown
# T2 sequence: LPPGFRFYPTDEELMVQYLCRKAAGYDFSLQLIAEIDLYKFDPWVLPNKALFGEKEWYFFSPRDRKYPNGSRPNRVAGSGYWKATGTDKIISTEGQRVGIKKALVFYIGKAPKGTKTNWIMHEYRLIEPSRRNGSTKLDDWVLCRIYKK
# Outline: as §1
# [3] = target: T3, GST-ANAC055(1-171) (Arabidopsis thaliana, UniProt Q9LDY8 1-171); settings: protein: recombinant; tags: GST; chain copies: 2; dsDNA, one strand shown
# T3 sequence: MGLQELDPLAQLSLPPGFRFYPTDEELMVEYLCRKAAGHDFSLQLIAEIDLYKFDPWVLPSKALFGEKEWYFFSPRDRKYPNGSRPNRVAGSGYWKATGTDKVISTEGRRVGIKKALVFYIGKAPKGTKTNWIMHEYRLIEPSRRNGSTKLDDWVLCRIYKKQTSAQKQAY
# Outline: as §1
# [4] = target: T4, GST-ATAF1 NAC domain (Arabidopsis thaliana, UniProt Q39013 7-158); settings: protein: recombinant; tags: GST; chain copies: 2; dsDNA, one strand shown
# T4 sequence: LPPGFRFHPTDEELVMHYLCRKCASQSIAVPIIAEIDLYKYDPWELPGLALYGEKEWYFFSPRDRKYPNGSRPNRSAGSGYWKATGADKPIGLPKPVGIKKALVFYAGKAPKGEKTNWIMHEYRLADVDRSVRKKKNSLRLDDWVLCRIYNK
# Outline: as §1
# [5] = target: T5, GST-ANAC092(1-285) full length (Arabidopsis thaliana, UniProt Q9FKA0 1-285); settings: protein: recombinant; tags: GST; chain copies: 2; dsDNA, one strand shown
# T5 sequence: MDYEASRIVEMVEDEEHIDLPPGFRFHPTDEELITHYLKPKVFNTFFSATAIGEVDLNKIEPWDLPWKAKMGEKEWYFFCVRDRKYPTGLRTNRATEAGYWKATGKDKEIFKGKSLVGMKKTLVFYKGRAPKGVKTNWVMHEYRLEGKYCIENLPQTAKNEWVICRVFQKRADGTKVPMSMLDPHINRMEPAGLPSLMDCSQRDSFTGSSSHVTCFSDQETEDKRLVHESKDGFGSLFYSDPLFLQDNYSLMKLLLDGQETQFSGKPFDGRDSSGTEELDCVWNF
# Outline: as §1
# [6] = target: T6, GST-NAP(1-166) (Arabidopsis thaliana, UniProt O49255 1-166); settings: protein: recombinant; tags: GST; chain copies: 2; dsDNA, one strand shown
# T6 sequence: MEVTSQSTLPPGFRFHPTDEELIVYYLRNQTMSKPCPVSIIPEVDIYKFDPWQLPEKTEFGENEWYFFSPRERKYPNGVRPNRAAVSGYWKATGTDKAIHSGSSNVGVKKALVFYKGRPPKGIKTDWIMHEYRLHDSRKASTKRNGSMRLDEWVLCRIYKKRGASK
# Outline: as §1
# [7] = target: T7, GST-NTL8 NAC domain (Arabidopsis thaliana, UniProt Q9XIN7 14-156); settings: protein: recombinant; tags: GST; chain copies: 2; dsDNA, one strand shown
# T7 sequence: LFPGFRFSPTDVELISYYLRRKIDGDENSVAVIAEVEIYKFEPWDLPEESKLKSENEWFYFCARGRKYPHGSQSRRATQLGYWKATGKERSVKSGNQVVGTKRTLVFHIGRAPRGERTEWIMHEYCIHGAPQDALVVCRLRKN
# Outline: as §1
# [8] = target: T8, GST-SND1(1-203) (Arabidopsis thaliana, UniProt Q9LPI7 1-203); settings: protein: recombinant; tags: GST; chain copies: 2; dsDNA, one strand shown
# T8 sequence: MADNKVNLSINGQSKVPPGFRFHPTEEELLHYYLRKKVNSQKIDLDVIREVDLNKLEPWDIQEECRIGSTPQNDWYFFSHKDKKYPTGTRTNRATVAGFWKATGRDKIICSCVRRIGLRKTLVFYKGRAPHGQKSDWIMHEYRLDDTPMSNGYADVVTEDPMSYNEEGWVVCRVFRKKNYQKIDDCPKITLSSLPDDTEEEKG
# Outline: as §1
# [9] = target: T9, GST-VND3 NAC domain (Arabidopsis thaliana, UniProt Q9FH59 12-162); settings: protein: recombinant; tags: GST; chain copies: 2; dsDNA, one strand shown
# T9 sequence: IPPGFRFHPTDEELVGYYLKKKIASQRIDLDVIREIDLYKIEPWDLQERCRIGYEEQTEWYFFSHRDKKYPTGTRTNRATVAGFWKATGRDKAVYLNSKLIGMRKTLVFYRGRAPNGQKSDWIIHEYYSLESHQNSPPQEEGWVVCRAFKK
# Outline: as §1
# [10] = target: T10, GST-VND7 NAC domain (Arabidopsis thaliana, UniProt Q9C8W9 9-158); settings: protein: recombinant; tags: GST; chain copies: 2; dsDNA, one strand shown
# T10 sequence: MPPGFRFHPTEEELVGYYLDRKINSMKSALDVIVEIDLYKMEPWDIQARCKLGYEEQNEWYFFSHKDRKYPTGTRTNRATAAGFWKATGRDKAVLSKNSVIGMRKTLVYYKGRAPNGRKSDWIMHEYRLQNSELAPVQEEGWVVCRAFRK
# Outline: as §1
# [11] = target: GST-NTL6(1-168) (Arabidopsis thaliana, UniProt Q9SCK6 1-168); settings: protein: recombinant; tags: GST; chain copies: 2; dsDNA, one strand shown
# Sequence of GST-NTL6(1-168) (Q9SCK6 1-168): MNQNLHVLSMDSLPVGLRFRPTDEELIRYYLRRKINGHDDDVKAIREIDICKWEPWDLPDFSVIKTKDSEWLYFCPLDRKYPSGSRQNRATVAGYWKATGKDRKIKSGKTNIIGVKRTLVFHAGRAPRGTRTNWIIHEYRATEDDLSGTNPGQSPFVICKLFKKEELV
# Outline: as §1
# [12] = target: T11, GST-NST2(1-184) (Arabidopsis thaliana, UniProt Q9M274 1-184); settings: protein: recombinant; tags: GST; chain copies: 2; dsDNA, one strand shown
# T11 sequence: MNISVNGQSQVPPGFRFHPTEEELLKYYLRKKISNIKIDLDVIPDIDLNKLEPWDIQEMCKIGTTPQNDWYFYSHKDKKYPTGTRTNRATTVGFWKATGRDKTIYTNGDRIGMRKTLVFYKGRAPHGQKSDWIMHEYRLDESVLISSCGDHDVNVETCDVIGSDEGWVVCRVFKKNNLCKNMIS
# Outline: as §1
# [13] = target: GST-WRKY1(266-371) (Arabidopsis thaliana, UniProt Q9SI37 266-371); settings: protein: recombinant; tags: GST; dsDNA, one strand shown
# Sequence of GST-WRKY1(266-371) (Q9SI37 266-371): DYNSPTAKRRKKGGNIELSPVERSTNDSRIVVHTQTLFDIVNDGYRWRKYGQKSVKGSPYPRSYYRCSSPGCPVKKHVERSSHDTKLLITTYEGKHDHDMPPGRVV
# Outline: as §1
Sequence,binding signal [1],binding signal [2],binding signal [3],binding signal [4],binding signal [5],binding signal [6],binding signal [7],binding signal [8],binding signal [9],binding signal [10],binding signal [11],binding signal [12],binding signal [13]
GACACGGC,0.235 E-score,0.42 E-score,0.351 E-score,0.278 E-score,0.387 E-score,0.237 E-score,0.0582 E-score,0.116 E-score,0.328 E-score,0.348 E-score,–,–,–
CTTCCTTA,0.158 E-score,0.0721 E-score,–,–,0.104 E-score,–,0.223 E-score,0.21 E-score,0.0785 E-score,–,0.447 E-score,0.151 E-score,0.0845 E-score
AGTCAAAC,–,0.0687 E-score,0.103 E-score,0.109 E-score,–,0.0582 E-score,0.07 E-score,0.126 E-score,0.103 E-score,–,0.0896 E-score,0.0701 E-score,0.491 E-score
TTGACCAA,0.232 E-score,0.063 E-score,0.0923 E-score,0.066 E-score,0.226 E-score,–,–,0.0845 E-score,0.0958 E-score,–,–,–,0.491 E-score
ATACGCCA,0.455 E-score,–,0.22 E-score,0.331 E-score,0.455 E-score,0.201 E-score,0.0758 E-score,0.398 E-score,0.192 E-score,0.247 E-score,–,0.283 E-score,–
ATGCCGTA,0.373 E-score,0.395 E-score,0.355 E-score,0.385 E-score,0.41 E-score,0.36 E-score,0.0526 E-score,0.307 E-score,0.412 E-score,0.432 E-score,–,0.117 E-score,–
AAGTCAGA,0.0562 E-score,0.0582 E-score,0.073 E-score,–,0.14 E-score,–,–,0.0642 E-score,0.166 E-score,–,0.0583 E-score,0.132 E-score,0.455 E-score
ACGCCATC,0.421 E-score,–,0.098 E-score,0.0609 E-score,0.453 E-score,0.171 E-score,–,0.41 E-score,0.125 E-score,0.108 E-score,–,0.237 E-score,–
ACGCTACT,0.385 E-score,0.123 E-score,0.226 E-score,0.288 E-score,0.425 E-score,0.236 E-score,0.0894 E-score,0.394 E-score,0.241 E-score,–,–,0.314 E-score,0.092 E-score
CACGTTAG,0.387 E-score,–,0.0916 E-score,0.13 E-score,0.412 E-score,0.0974 E-score,–,0.237 E-score,0.164 E-score,0.0853 E-score,–,0.117 E-score,–
AGTTGACG,0.0881 E-score,0.0919 E-score,0.0862 E-score,0.213 E-score,–,0.0554 E-score,–,0.198 E-score,0.0565 E-score,–,–,0.107 E-score,0.43 E-score
CACGCTAC,0.46 E-score,0.167 E-score,0.0982 E-score,0.167 E-score,0.476 E-score,–,–,0.441 E-score,0.0671 E-score,0.135 E-score,–,0.298 E-score,–
ATGGCGTA,0.393 E-score,–,–,0.185 E-score,0.426 E-score,0.184 E-score,–,0.452 E-score,0.149 E-score,0.192 E-score,–,0.299 E-score,–
AGCGTAAA,0.223 E-score,0.0508 E-score,–,0.12 E-score,0.241 E-score,0.126 E-score,–,0.413 E-score,0.15 E-score,0.119 E-score,–,0.244 E-score,–
ACGGAACC,0.361 E-score,0.454 E-score,0.446 E-score,0.38 E-score,0.4 E-score,0.461 E-score,0.172 E-score,0.235 E-score,0.382 E-score,0.435 E-score,–,0.12 E-score,–
